Screening data (PubChem BioAssay)
Hits are enriched below; roughly 2.8% of the tested compounds scored in any of these assays.
mTORC1 inh = reduces mTORC1 signaling in Tsc2 and p53 null MEF cells; Tsc2-/- p53-/- MEF, phospho-rpS6 immunofluorescence/PI, 24 h; Potency, µM (highest dose often 38.3 µM), inactives show at the top dose activity change, negative = inhibition, usual class: inhibitors; actives 0.78% (n = 44,000); AID 493208;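 further: plate controls were DMSO for no effect and rapamycin for full effect; nearly all actives have a fitted effect of over 50% in size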
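Tsc2-/-, p53-/- MEFs (empty-vector stable line) in DMEM + 10% FBS were treated with compounds 24 h at 37 degree Celsius, fixed, and immunostained for phospho-rpS6 (Alexa-488) with propidium iodide counterstain. Laser-scanning cytometry gave % positive cells, normalized against 7.5 nM rapamycin and DMSO.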
S16 F2sN tox = cytotoxicity in S16 Pmp22-F2sN Schwann cells; Potency, µM (titrated, usually from 57.5 µM), inactives show at the highest dose activity change, negative = cytotoxicity, most hits filed as cytotoxic; S16 Pmp22-F2sN Schwann cells viability, CellTiter-Glo, 24 h; actives 0.48% (n = 43,000); further: on the % scale 0 is the no-effect control and ±100 the full control effect; nearly all actives have a fitted effect of over 65% in size
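Rat S16 Schwann reporter line, 24 h treatment with library compounds delivered at 23 nL per well. Cell viability by CellTiter-Glo luminescence.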
GALC G270D act = enhancers of human galactocerebrosidase G270D mutant activity in cells; P54803; 145M-Twi-hGALC-G270D cells (Twitcher mouse brain line with human GALC G270D), HMU-beta-Gal fluorescence, 48 h; Potency, µM (titrated, usually from 57.5 µM), actives largely listed as activators; actives 0.1% (n = 45,000); further: 0% is about no effect; nearly all actives have a fitted effect of over 65% in size
Target sequence (P54803 whole entry G286D): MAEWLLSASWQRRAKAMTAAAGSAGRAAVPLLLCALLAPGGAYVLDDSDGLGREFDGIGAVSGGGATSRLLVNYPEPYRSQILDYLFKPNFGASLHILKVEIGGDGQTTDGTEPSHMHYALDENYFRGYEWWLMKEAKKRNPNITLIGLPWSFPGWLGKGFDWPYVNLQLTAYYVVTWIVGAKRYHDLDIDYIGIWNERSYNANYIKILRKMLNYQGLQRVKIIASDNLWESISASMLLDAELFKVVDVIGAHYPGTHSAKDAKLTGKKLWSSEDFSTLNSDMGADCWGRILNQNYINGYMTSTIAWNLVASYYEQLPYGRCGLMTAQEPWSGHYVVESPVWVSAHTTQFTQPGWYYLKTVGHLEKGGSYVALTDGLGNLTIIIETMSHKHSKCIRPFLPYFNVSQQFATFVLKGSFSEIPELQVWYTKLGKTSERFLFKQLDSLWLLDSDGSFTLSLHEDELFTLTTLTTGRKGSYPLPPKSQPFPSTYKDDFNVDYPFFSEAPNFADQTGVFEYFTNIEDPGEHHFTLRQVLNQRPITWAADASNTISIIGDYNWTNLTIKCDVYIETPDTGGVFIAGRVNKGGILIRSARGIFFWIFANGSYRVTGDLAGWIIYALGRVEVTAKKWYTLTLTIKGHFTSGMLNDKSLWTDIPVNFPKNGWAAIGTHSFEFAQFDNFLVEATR
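Brain-derived Twitcher mouse 145M-Twi cells stably expressing human GALC-G270D or wild-type GALC, treated live, then residual GALC activity read by fluorescence of HMU-b-Gal substrate (0.1 mM final) in citrate-phosphate buffer pH 5.2 with sodium taurocholate. Signal increase indicates enhancement.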
PMP22 txn prim = modulates PMP22 transcription in S16 Schwann cells; S16 Pmp22-F2sN Schwann cells (luciferase reporters placed in the Pmp22 gene), FLuc/NLuc coincidence luminescence, 24 h; actives 2% (n = 43,000); Potency, µM (titrated, usually from 57.5 µM), for the others: at the top dose activity change, negative = inhibition, hits mostly inhibitors; active means clear falling dose curves in both reporters; inconclusive means both reporters move, but less clearly or upward; inactive means either reporter flat; the % is the NLuc reporter signal; further: on the % scale 0 is the no-effect control and ±100 the full control effect
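Transcriptional readout in edited S16(c9) cells: two luciferases reported from the Pmp22 locus, measured in turn after 24 h compound incubation.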
Starred values were filed as active, the others as inactive; i = inactive; ? = inconclusive; . = not tested or not shown. Unless noted, the call rests on the fitted dose curve; in most records, active means well fitted curve in the direction sought with a large enough effect; inconclusive means small, poorly fitted or top-dose-only effect, or another doubt; inactive means no such curve, though single readings can be large; an effect the other way counts as inactive or inconclusive. Potency means the concentration at half of the fitted maximal effect.

SMILES	mTORC1 inh	S16 F2sN tox	GALC G270D act	PMP22 txn prim
CN1CCc2c(sc(NC(=O)CSc3ccccc3)c2-c2nc3ccccc3s2)C1	?	2%	i	?
COC(=O)c1c(C)oc2ccc(N(C(=O)c3ccncc3)S(=O)(=O)c3cc(C)ccc3C)cc12	?	?	i	12µM*
CC/C=C(\C(=O)N[C@@H]1C(=O)N2C(C(=O)OCOC(=O)C(C)(C)C)=C(COC(N)=O)CS[C@H]12)c1csc(N)n1	.	.	i	.
COc1ccccc1C1C=C(c2ccc(Cl)cc2)Nc2nc(-c3ccc(Cl)cc3)nn21 (stereo not given)	12µM*	-16%	i	?
COc1cc(C2C(=O)N(C3CCCCCC3)CC(=O)N2CCc2ccccc2)ccc1OC(C)C (stereo not given)	3%	.	.	.
Cn1nnnc1SCCCNCc1cccc(OCc2ccccc2Cl)c1	?	?	i	?
CCCOc1ccc(C(=O)Nc2ccc(NC(=O)c3cccc(Cl)c3)cc2)cc1	4%	4%	i	2%
CCCC1=Nc2cc(C(=O)NCCc3ccccc3)ccc2Sc2ccc(C)cc21	?	-2%	i	?
CCN(CC)C(=O)CSc1nc(-c2ccc(C)cc2)nc2c1Cc1c(CO)cnc(C)c1O2	-1%	10µM*	i	?
COCCCn1c(SCc2ccccc2F)nc2c(sc3ccccc32)c1=O	2%	17%	32µM*	?
COc1cc(C(C)=O)ccc1OCCCN1CCC(c2noc3cc(F)ccc23)CC1	.	.	i	.
O=C(Nc1c(C(=O)c2ccc(Cl)cc2)oc2ccccc12)c1cc(=O)c2ccccc2o1	4%	?	i	-15%
CC1(C)OC[C@@H]2O[C@@]3(C(=O)O)OC(C)(C)O[C@H]3[C@@H]2O1	.	.	i	.
COc1ccc(Nc2nc(Nc3ccc(OC)cc3OC)nc(N3CCOCC3)n2)c(OC)c1	1.5µM*	-27%	i	-14%
CCN(CC)CCNC(=O)c1ccc(Cn2c(=O)c3cccn3c3cccnc32)cc1	3.3µM*	1%	i	-25%
CCc1ccc(S(=O)(=O)c2nnn3c2nc(Nc2ccc(NC(C)=O)cc2)c2sccc23)cc1	1%	11%	i	11µM*
CCc1ccc(OCC(=O)Nc2ccc(Cl)c(-c3nc4cc(C)cc(C)c4o3)c2)cc1	-10%	.	.	.
CCN1CCN(C(=O)Cn2ncc3c4ccccc4n(Cc4c(C)cc(C)cc4C)c3c2=O)CC1	16µM*	?	i	?
COc1cc(NC(=O)CSc2nc(-c3ccc(C(C)C)cc3)no2)cc(OC)c1	-14%	-1%	i	9.1µM*
COc1cc(-c2nnc(SCC(=O)N(C)C3CCCCC3)o2)cc(OC)c1OC	1%	-10%	i	?
CO[C@@H]1[C@@H](O[C@@H]2O[C@H](C)[C@@H](O[C@H]3C[C@@](C)(O)[C@@H](O)[C@H](C)O3)[C@H](N(C)C)[C@H]2O)[C@@H](CC=O)C[C@@H](C)[C@@H](O[C@@H]2CC[C@H](N(C)C)[C@@H](C)O2)/C=C/C=C/C[C@@H](C)OC(=O)C[C@H]1OC(C)=O	.	.	i	.
CCN(CC)c1cc(C)c2cc(NC(=O)c3ccc(F)cc3Cl)ccc2n1	-4%	-10%	i	?
CC(C)c1nnc(NC(=O)c2nc(SCc3ccc(F)cc3)ncc2Cl)s1	-3%	8%	i	-4%
Cc1cccc(CS(=O)(=O)c2ncc(Cl)c(C(=O)Nc3nnc(C(C)C)s3)n2)c1	16µM*	?	i	9.6µM*
Cc1ccc(C)c(NC(=O)Cn2nnc(C(=O)NCc3ccco3)c2N)c1	-20%	?	i	10µM*
COc1ccc2c(c1)c(CC(=O)OC/C=C(\C)CC/C=C(\C)CCC=C(C)C)c(C)n2C(=O)c1ccc(Cl)cc1	.	.	i	.
O=C1OC2(c3ccccc31)c1cc(Br)c(O)c(Br)c1Oc1c2cc(Br)c(O)c1Br	.	.	i	.
CCOc1ccc2nc(N3CCCC(C(=O)NCCc4ccc(OC)cc4OC)C3)sc2c1 (stereo not given)	-11%	?	i	?
COc1ccc(NC(=O)CCCS(=O)(=O)c2nc(-c3ccc(OC)c(OC)c3)cc(C(F)(F)F)n2)cc1OC	12µM*	4.5µM*	i	4.5µM*
